Screening data: PubChem BioAssay, National Center for Advancing Translational Sciences (NCATS)
An excerpt weighted towards active compounds, which were near 3.8% of everything screened.
ATXN2 expr inh – Primary qHTS for Inhibitors of ATXN expression; Potency, µM (highest dose often 57 µM), actives largely listed as inhibitors; 360,000 tested, 0.72% active; HEK-293 ATXN2-luciferase reporter, luminescence, 24 h; further: nearly all actives have a fitted effect of over 55% in size
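qHTS (up to 57 uM final) was run with 24 h compound exposure of reporter cells at 37 °C. Each well was multiplexed: SteadyGlo luminescence measured ATXN2-luciferase expression after a fluorogenic Gly-Phe-AFC viability readout (25 uM final).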
HT1080 IDH1KD tx – qHTS for induction of synthetic lethality in tumor cells producing 2HG: qHTS for the HT-1080-IDH1KD cell line; Potency, µM (series often up to 46.1 µM), usual class: cytotoxic; 360,000 tested, 2% active; HT-1080 IDH1 knockdown viability, ATP luminescence, 48 h; AID 686971, 2013
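Viability of IDH1-knockdown HT-1080 fibrosarcoma cells was assessed by CellTiter-Glo after 48 h at 37 °C with titrated compound; concentration-effect curves were classified by fit quality and response size.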
HT1080NT lethal – qHTS for induction of synthetic lethality in tumor cells producing 2HG: qHTS for the HT-1080-NT fibrosarcoma cell line; HT-1080-NT fibrosarcoma viability, CellTiter-Glo ATP luminescence, 48 h; AID 686970, 2013; 360,000 tested, 1.6% active; Potency, µM (series often up to 46.1 µM), actives largely listed as cytotoxic;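 further: NT is the 2HG producing partner of a matched IDH1 knockdown line; nearly all actives have a fitted effect of over 55% in size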
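Viability by CellTiter-Glo luminescence after 48 h compound exposure at 37C of HT-1080-NT cells (750/well, RPMI, 5% FBS). % activity scaled between DMSO wells and medium-only wells, then curve-fitted and categorized by curve class.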
ATXN viability – Viability Counterscreen for Primary qHTS for Inhibitors of ATXN expression; Potency, µM (titrated, usually from 56.7 µM), usual class: cytotoxic; 400,000 tested, 0.49% active; S2 cells (HEK-293 line with an ATXN2-luciferase reporter) viability, CellTiter-Fluor protease fluorescence, 24 h; further: nearly all actives have a fitted effect of over 40% in size
TGFb SMAD3 inh – qHTS for Inhibitors of TGF-b. Potency, µM (series often up to 46.1 µM), hits mostly inhibitors. AID 588855, 2011. HepG2 CAGA-GFP TGF-b/SMAD3 reporter, GFP fluorescence, 18 h; TGF-beta stimulated, 500 pg/mL final. 410,000 tested, 1.2% active; further: nearly all actives have a fitted effect of over 65% in size
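Inhibition was scored as loss of TGF-beta-induced (500 pg/mL final, 18 hours, 37 degrees C) GFP in HEPG2 cells carrying a CAGA-GFP reporter, in DMEM with 1% FBS. Well GFP was summed per cell; Activity was normalised to unstimulated and stimulated DMSO wells, then concentration-response fitting.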
HepG2 viability – qHTS for Inhibitors of TGF-b: Cytotox Counterscreen | Potency, µM (doses to about 46.1 µM), hits mostly cytotoxic | HepG2 CAGA-GFP viability, ATP luminescence, 18 h | AID 588856, 2011 | 410,000 tested, 0.76% active
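HepG2 CAGA-GFP cells (1000/well, DMEM with 1% FBS) received compound, then TGF-beta at 500 pg/mL final, and were incubated 18 hours at 37 degrees C. Viability was read by CellTiter-Glo luminescence. Media-only wells were set as complete cell-killing and DMSO as no toxicity.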
Numbers stand for hits; . = inactive; ? = inconclusive; / = not tested or not shown; ! = repeats disagree; [ ] = dose if it differs, or a comment. The call rests on the fitted dose curve; in most records, active means well fitted curve in the direction sought with a large enough effect; inconclusive means small, poorly fitted or top-dose-only effect, or another doubt; inactive means no such curve, though single readings can be large; an effect the other way counts as inactive or inconclusive.

SMILES | ATXN2 expr inh | HT1080 IDH1KD tx | HT1080NT lethal | ATXN viability | TGFb SMAD3 inh | HepG2 viability
CC(C)OC(=O)c1cc2c(ccn2C)n1CC(=O)N(Cc1ccccc1)c1ccc(F)cc1 | ? | 21µM | ? | ? | ? | .
COc1ccc(OC)c2sc(N(CCCN(C)C)C(=O)CCS(=O)(=O)c3ccccc3)nc12 | ? | ? | . | / | ? | .
CC1=C(C(=O)OC2CCCC2)C(c2cccc(Cl)c2Cl)CC(=O)N1 (stereo not drawn) | . | / | / | . | ? | .
Cc1ccc2[nH]c(-c3ccccc3)cc(=O)c2c1 | . | 1µM | 0.73µM | . | ? | .
CCCCC(=O)OC1=C(C(=O)c2ccccc2)N(C)S(=O)(=O)c2ccccc21 | . | / | / | . | 17.8µM | .
O=C(/C=C/c1cn(CC(O)CN2CCCCC2)c2ccccc12)c1ccccc1 (stereo not drawn) | . | 16.4µM | ? | / | ? | .
COC(=O)c1cccc(NC(=S)NCCC2=CCCCC2)c1 | . | 21µM | . | . | . | .
COC(=O)c1ccccc1NC(=O)c1cnn2c1NC(=C1CC1)C=C2C(F)F | / | / | / | / | . | .
CCOC(=O)c1nc(NCc2ccc(Cl)cc2)c2c(C)noc2n1 | . | / | / | . | . | .
O=C(CSc1n[nH]c(-c2ccccn2)n1)Nc1ccc(Cl)cc1 | 20µM | ? | ? | . | . | .
CC(C)c1c(C(=O)NCc2ccncc2)cnn1-c1nccc(-c2cccs2)n1 | / | / | / | . | / | /
CCCN(CCC)CC(O)Cn1cc(/C=C/C(=O)c2ccc(Br)cc2)c2ccccc21 (stereo not drawn) | . | / | / | / | . | .
O=C(N/N=C/c1cc([N+](=O)[O-])ccc1Cl)c1cnccn1 | . | ? | 4.1µM | . | . | .
CS(=O)(=O)N1CCN(/[N+]([O-])=N/Oc2ccc([N+](=O)[O-])cc2[N+](=O)[O-])CC1 | / | / | / | / | ? | .
Cc1cccc2cc(/C=N/NC(=O)c3ccccc3O)c(Cl)nc12 | . | . | . | ? | 10µM | .
Cc1ccc(C(=O)Nc2cccc(C(F)(F)F)c2)cc1NC(=O)c1csc(-c2ccncc2)n1 | ? | . | . | ? | . | .
COc1cc2c(c(OC)c1OC)C(c1ccc3c(c1)OCO3)CC(=O)O2 (stereo not drawn) | . | . | . | . | . | .
COc1ccc2cc(C(=O)/C=C/c3cc(OC)c(O)c(OC)c3)ccc2c1 | . | 16µM | 21µM | ? | ? | 18µM
c1cc2c3c(c1)CCC[N+]3(C1CCCCC1)CCC2 | / | / | / | / | . | .
O=C(CN1C(=O)/C(=C/c2ccc(C(F)(F)F)cc2)Sc2ccccc21)NCCCN1CCOCC1 | . | ? | ? | . | ? | .
O=C(C=Cc1cccnc1)NCCCCC1CCN(C(=O)c2ccccc2)CC1 | . | / | / | / | / | /
CCN(CC)c1ccc2c(c1)OC(N)=C(C#N)C2c1cccnc1 (stereo not drawn) | . | 0.23µM | ? | . | . | .
Cc1cc(=O)c(C(=O)NCCCc2ccncc2)c2n1-c1ccccc1SC(c1cccs1)C2 (stereo not drawn) | / | / | / | . | / | /
O=C(C[C@H]1C/C=C\C[C@H](NC(=O)OCC2c3ccccc3-c3ccccc32)C(=O)O[C@H](c2ccccc2)CNC1=O)N[C@H](CO)Cc1ccccc1 | ? | 15µM | 12µM | ? | 16µM | .
CC(=O)Nc1ccc(S(=O)(=O)N2CCC(c3nnc(-c4ccc(C)cc4)o3)CC2)cc1 | 20µM! | . | . | 18µM | ? | .
SMILES | ATXN2 expr inh | HT1080 IDH1KD tx | HT1080NT lethal | ATXN viability | TGFb SMAD3 inh | HepG2 viability
CCOC(=O)Cn1nc(N2CCN(c3ccc(F)cc3)CC2)ccc1=O | . | / | / | ? | ? | .
O=C(c1ccc(F)c(F)c1)N1CCOc2ccc(CN3CCN(CCO)CC3)cc2C1 | / | / | / | . | / | /
COC(=O)C1=CN(c2ccc3c(c2)OCO3)C(N)=C(C#N)C1c1ccc(-c2ccccc2)cc1 (stereo not drawn) | / | 3.3µM | 5.2µM | / | / | /
Cc1ccc(Nc2nc(N)nc(-c3oc4ccccc4c3C)n2)cc1 | / | 0.01µM | 0.0065µM | . | ? | .
Cc1cc[n+](CCC2CCCCC2)cc1 | / | / | / | / | ? | .
COc1ccc(Nc2cc(C(=O)NCCCN(C)Cc3ccccc3)c3ccccc3n2)cc1 | / | / | / | / | ? | .
COc1ccccc1/C=C\C(=O)NCC(=O)N/N=C/c1ccc(O)cc1O | . | 9.2µM | ? | ? | ? | .
Cc1ccc(NC(=O)Cn2ccn(-c3ccc(F)c(F)c3)c(=O)c2=O)cc1C | / | / | / | / | . | .
Cc1cc(C)c(NC(=O)Cn2c(=O)n(Cc3ccc(C(=O)NCc4ccco4)cc3)c(=O)c3sccc32)c(C)c1 | / | / | / | / | 10µM | .
CCn1cc(C(=O)N2CCN(c3cccc(C)c3C)CC2)c2cc(OC)c(OC)cc2c1=O | ? | / | / | ? | 10µM | .
Cn1c(N)c(C(=O)COC(=O)c2ccccc2C(=O)c2ccc(Cl)c([N+](=O)[O-])c2)c(=O)n(C)c1=O | ? | ? | ? | / | ? | .
CCOC(=O)N1CCc2c(sc(NCc3cccs3)c2C(=O)Nc2ccc(OC)cc2OC)C1 | / | / | / | / | 10µM | .
CC(=O)n1cc(N(C(=O)CCl)c2ccccc2)c2ccccc21 | ? | 2.6µM | 2.6µM | / | 7.1µM | 7.1µM
O=C1NC(=O)C(=Cc2ccc(-c3ccc(F)cc3O)o2)S1 | . | / | / | / | / | /
O=C(Nc1ccccc1)c1ccc(-n2nncc2-c2ccccc2)cc1 | / | / | / | / | . | .
Cc1cccc(COCC(Cc2ccccc2)N2CCN(C(=O)c3cccc(C)c3)CCC2=O)c1 (stereo not drawn) | . | . | . | ? | ? | .
O=C(CN(Cc1ccccc1)C(=O)CCl)c1cccc(Br)c1 | 22µM | 16µM | 21µM | 25µM | ? | .
CC(C)c1c(C(=O)N/N=C/c2ccc(C(F)(F)F)cc2)nnn1-c1nonc1N | . | 25.9µM | ? | . | ? | .
COc1ccc2sc(N(CCCN(C)C)C(=O)c3ccc(S(=O)(=O)N4CCCC4)cc3)nc2c1 | . | . | . | . | . | .
COC(=O)c1ccccc1NC(=O)Cn1nc(C)c2nn(-c3ccc(Cl)cc3)c(C)c2c1=O | / | / | / | / | . | .
O=S(=O)(Nc1ccc(-c2csc(-c3ccccc3)n2)cc1)c1ccc(F)cc1 | ? | . | . | ? | ? | .
COc1cc(C2CC(=O)c3c([nH]c(C(=O)OCCOC(C)C)c3C)C2)cc(OC)c1OC (stereo not drawn) | 32µM | . | . | ? | . | .
O=C(NC(=S)NNC(=O)c1cnccn1)c1ccc(Cl)cc1 | ? | ? | . | ? | . | .
O=C(NCc1ccco1)c1ccc(Cn2c(SCc3ccc(F)cc3)nc3cccnc32)cc1 | / | / | / | / | ? | .
CCCCOc1ccccc1C1CC(=O)Nc2ccc3ccccc3c21 (stereo not drawn) | / | / | / | / | ? | 11µM
COc1ccc(C(=O)c2ccc(Cl)c([N+](=O)[O-])c2)cc1 | . | 5.8µM | ? | ? | ? | .
Clc1ccc2nc(COc3ccccc3)[nH]c2c1 | . | 8.2µM | 13µM | . | . | .
